As a reminder, the AC50 is the concentration at which the activity in the assay is half-maximal.

The values below come from PubChem BioAssay (EPA / NIEHS).

For experiment [1], the target named is Transcriptional activator Myb (Homo sapiens) (UniProt P10242). Nature of the experiment: ATG_Myb_CIS: Attagene CIS-FACTORIAL HepG2 Assay for human Myeloblastosis (Myb) Proto-Oncogene Transcription Factor (AID 2282986). The conditions noted are these: HepG2 Attagene CIS-FACTORIAL Myb reporter transcription; actives raise or lower the signal. In outline: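 Fluorescence signals from capillary electrophoresis of RT-PCR-amplified reporter cDNA give the read-out. Cells: HepG2 transfected with multiple cis-regulated reporter units. Exposure lasts 24 hours; DMSO defines baseline for gain or loss of signal.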
Chain of Transcriptional activator Myb (Homo sapiens) (P10242 whole entry, looked up): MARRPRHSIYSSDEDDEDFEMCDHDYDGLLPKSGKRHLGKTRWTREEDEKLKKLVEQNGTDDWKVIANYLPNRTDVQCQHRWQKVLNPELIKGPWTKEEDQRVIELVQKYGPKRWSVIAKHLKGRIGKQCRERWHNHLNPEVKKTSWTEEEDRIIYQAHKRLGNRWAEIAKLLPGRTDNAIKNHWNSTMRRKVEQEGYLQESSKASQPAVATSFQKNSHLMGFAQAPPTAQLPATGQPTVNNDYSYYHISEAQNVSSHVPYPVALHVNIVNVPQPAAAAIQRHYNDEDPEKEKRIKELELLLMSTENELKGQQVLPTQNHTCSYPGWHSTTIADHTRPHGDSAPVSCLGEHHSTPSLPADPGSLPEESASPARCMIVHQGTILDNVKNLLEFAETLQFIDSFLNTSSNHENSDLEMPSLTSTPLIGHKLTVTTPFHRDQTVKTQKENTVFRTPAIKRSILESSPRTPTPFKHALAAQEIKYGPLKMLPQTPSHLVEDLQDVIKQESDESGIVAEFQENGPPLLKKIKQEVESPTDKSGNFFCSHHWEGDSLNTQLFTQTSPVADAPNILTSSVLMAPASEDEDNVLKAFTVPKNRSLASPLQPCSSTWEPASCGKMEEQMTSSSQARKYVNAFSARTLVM

For experiment [2], the target named is Nuclear respiratory factor 1 (Homo sapiens) (UniProt Q16656). Nature of the experiment: ATG_NRF1_CIS: Attagene CIS-FACTORIAL HepG2 Assay for human Nuclear Respiratory Factor 1 (NRF1) Orphan Gene (AID 2282987). The conditions noted are these: HepG2 NRF1 cis-element reporter, Attagene multiplex; actives raise or lower the signal. In outline:
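Transcriptional reporter readout, one component of a 52-endpoint multiplexed HepG2 panel. Exposure 24 h; mRNA detected via RT-PCR and fluorescent capillary electrophoresis; fitting in both directions against DMSO.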

Experiment [3] is described as follows: ATG_NFI_CIS: Attagene CIS-FACTORIAL HepG2 Assay for human Nuclear Factor I (NFI) (AID 2282989). The conditions noted are these: HepG2 cis-regulatory reporter, NFI response element transcription; actives raise or lower the signal. In outline: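 Multiplexed cis-reporter system in human HepG2 cells reports native TF activity as reporter mRNA induction 24 h post-dose. Fragments labelled with 6-FAM, HpaI-digested and resolved by capillary electrophoresis; activity fitted both directions versus DMSO.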

Experiment [4] deals with Myc proto-oncogene protein (Homo sapiens) (UniProt P01106). Nature of the experiment: ATG_Myc_CIS: Attagene CIS-FACTORIAL HepG2 Assay for human Myelocytomatosis (Myc) Proto-Oncogene Transcription Factor (AID 2282990). Conditions: HepG2, Attagene cis-reporter transcription factor activity; actives raise or lower the signal. In outline: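 Read-out: fluorescent reporter mRNA fragments resolved by capillary electrophoresis after RT-PCR. Human HepG2 liver cells carried transfected cis-element reporter units and were dosed for 24 h. Gain or loss of signal fitted relative to DMSO baseline.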
Chain of Myc proto-oncogene protein (Homo sapiens) (P01106 whole entry, looked up, the tested form may be a part): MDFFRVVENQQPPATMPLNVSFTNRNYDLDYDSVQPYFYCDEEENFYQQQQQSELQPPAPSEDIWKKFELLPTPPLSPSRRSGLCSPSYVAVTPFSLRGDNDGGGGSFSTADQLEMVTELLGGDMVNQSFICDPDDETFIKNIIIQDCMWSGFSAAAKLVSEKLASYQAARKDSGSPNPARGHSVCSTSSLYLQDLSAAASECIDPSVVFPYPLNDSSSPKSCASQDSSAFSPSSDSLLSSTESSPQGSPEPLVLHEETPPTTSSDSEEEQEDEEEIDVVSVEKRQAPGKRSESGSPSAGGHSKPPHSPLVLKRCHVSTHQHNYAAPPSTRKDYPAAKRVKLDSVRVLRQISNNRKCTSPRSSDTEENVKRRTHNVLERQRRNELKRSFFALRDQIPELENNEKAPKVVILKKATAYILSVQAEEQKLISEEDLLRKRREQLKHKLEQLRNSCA

Experiment [5] in a line: ATG_NF_kB_CIS: Attagene CIS-FACTORIAL HepG2 Assay for human Nuclear Factor Kappa B (NF-kB) (AID 2282991). Conditions: HepG2 Attagene cis-factorial NF-kB reporter mRNA; actives raise or lower the signal. In outline:
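HepG2, transient multi-reporter transfection, cis promoter elements (endogenous TFs). 24 h exposure. Total RNA → RT → PCR → 6-FAM label → HpaI → CE. Gain/loss vs DMSO.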

The nature of experiment [6]: ATG_NRF2_ARE_CIS: Attagene CIS-FACTORIAL HepG2 Assay for human Nuclear Factor Erythroid 2 Related Factor 2 (NFR2) response to Antioxidant Response Elements (ARE) (AID 2282992).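 As to AC50: reporter mRNA level measured by RT-PCR and capillary electrophoresis fluorescence.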 Conditions: HepG2 Attagene ARE/NRF2 reporter, transcription factor activity; actives raise or lower the signal. In short, it runs like this:
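Fluorescence intensity of reporter-specific cDNA fragments, separated by capillary electrophoresis, reflects mRNA induction in transfected HepG2 cells at 24 h. Activity is fitted bidirectionally, DMSO serving as baseline.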

Experiment [7] can be described thus: ATG_Oct_MLP_CIS: Attagene CIS-FACTORIAL HepG2 Assay for human Octamer-Binding Transcription Factor (Oct) (AID 2282993). Conditions: HepG2 Attagene cis-factorial Oct reporter, mRNA; actives raise or lower the signal. In outline:
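After 24 h compound exposure, transfected HepG2 cells were lysed for total RNA; reporter-specific cDNA was PCR-amplified, fluorescently labelled and sized by capillary electrophoresis. Bidirectional curve fitting used DMSO as baseline.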

Experiment [8] deals with Cellular tumor antigen p53 (Homo sapiens) (UniProt P04637). In words: ATG_p53_CIS: Attagene CIS-FACTORIAL HepG2 Assay for human p53 Transcription Factor (AID 2282994). The conditions noted are these: HepG2 p53 cis-element reporter, Attagene mRNA; actives raise or lower the signal. In outline: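 Transiently transfected HepG2 (multiple cis reporter transcription units); exposure 24 h; reporter RNA via RT-PCR, 6-FAM extension, 2 h HpaI digest at 37 C, CE detection; DMSO baseline.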
Chain of Cellular tumor antigen p53 (Homo sapiens) (P04637 whole entry, looked up): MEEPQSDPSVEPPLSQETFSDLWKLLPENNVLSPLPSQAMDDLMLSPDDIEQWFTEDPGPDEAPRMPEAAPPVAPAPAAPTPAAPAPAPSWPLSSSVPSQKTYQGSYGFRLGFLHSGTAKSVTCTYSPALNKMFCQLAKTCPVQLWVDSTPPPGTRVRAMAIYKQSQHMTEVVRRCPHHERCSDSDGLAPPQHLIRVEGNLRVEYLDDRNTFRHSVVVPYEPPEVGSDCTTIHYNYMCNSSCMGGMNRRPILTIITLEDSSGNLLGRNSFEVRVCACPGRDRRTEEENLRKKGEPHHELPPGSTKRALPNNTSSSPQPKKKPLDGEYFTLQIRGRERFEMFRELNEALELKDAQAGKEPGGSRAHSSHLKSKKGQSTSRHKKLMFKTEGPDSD

A short description of experiment [9]: BSK_3C_TissueFactor: BioMAP Diversity Plus: 3C Assay for Tissue Factor Biomarker Activity (AID 2282997). Conditions: BioMAP 3C HUVEC, tissue factor biomarker readout; actives raise or lower the signal. In short, it runs like this: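 Cells used were primary human umbilical vein endothelial cells. They were dosed with chemical, and after 24 h Tissue Factor was quantified by ELISA. Curves were fitted bidirectionally with DMSO as baseline.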

Experiment [10] can be described thus: BSK_3C_uPAR: BioMAP Diversity Plus: 3C Assay for Urokinase-type plasminogen activator receptor (uPAR) Biomarker Activity (AID 2282998). The conditions noted are these: BioMAP 3C HUVEC, uPAR biomarker ELISA; actives raise or lower the signal. In short, it runs like this: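 Values derive from bidirectional curve fitting relative to DMSO, which served as baseline of activity. uPAR was measured by ELISA in human umbilical vein endothelial primary cultures 24 h after compound addition.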

Structures are written as SMILES. Where “and” joins values, the source holds several entries; their conditions need not be identical. Identical values can stand only once. Some compounds were tested as several samples or in several runs, with calls that do not always agree. Calls of active or inactive are those of the source. The calls were made as follows: active = hit-call score of the fitted dose curve at least 0.9, where 1 is the maximum; inactive = score below 0.9.

Chain of Nuclear respiratory factor 1 (Homo sapiens) (Q16656 whole entry, looked up): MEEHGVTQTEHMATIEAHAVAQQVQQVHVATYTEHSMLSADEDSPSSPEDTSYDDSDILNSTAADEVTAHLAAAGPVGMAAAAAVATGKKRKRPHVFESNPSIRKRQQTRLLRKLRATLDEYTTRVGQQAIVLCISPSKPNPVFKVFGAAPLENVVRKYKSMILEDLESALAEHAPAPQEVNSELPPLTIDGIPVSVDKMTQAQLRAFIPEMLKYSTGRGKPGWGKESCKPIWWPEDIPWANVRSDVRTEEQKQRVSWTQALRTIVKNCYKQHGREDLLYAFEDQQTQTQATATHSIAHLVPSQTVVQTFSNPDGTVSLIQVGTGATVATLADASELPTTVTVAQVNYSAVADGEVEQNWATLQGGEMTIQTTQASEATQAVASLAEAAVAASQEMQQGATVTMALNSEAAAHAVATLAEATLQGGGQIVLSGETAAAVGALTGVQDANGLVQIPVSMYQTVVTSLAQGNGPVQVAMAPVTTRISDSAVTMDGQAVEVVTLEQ

For `COC(=O)C(C)Oc1ccc(Oc2ccc(Cl)cc2Cl)cc1` (stereo not drawn), the result in experiment [1], in [2], in experiment [3], in experiment [4], in [5] and in [6] was inactive. The call in [7], in experiment [8] and in [9] was inactive. Besides, the AC50 in [10] was 25.7 µM (active) and 20 µM (active) and 13.3 µM (active).
As to `Cc1ccc(-c2c(Cl)nc(C#N)n2S(=O)(=O)N(C)C)cc1`, the molecule was called inactive in experiment [1], in experiment [2], in experiment [3], in experiment [4], in experiment [5] and in experiment [8]. The half-maximal activity concentration (AC50) is 6.65 µM (active) in [6], 11.9 µM (active) in experiment [7], 27.3 µM (active) in [9] and 23.9 µM (active) in [10].
Consider `Oc1ccccc1-c1ccccc1`, for which the molecule was classed as inactive in [1], in experiment [2], in experiment [3], in experiment [4], in [7] and in [8]. In addition, the outcome in experiment [9] and in [10] was inactive. Further, the AC50 is 50 µM (active) in experiment [4]; 32.7 µM (active) and 26.2 µM (active) in experiment [6]; 50 µM (active) in [7].
As for `CNC(=S)S`, the molecule was classed as inactive in experiment [1], in experiment [2], in [3], in experiment [4], in experiment [5] and in experiment [7]. The molecule was called inactive in experiment [8], in experiment [9] and in [10]. In addition, the AC50 in [6] is 26.7 µM (active) and 17.6 µM (active); in [7], 50 µM (active).
With `CO/C=C(/C(=O)OC)c1ccccc1Oc1cc(Oc2ccccc2C#N)ncn1`, the call in experiment [1], in experiment [2], in experiment [3], in experiment [4], in experiment [6] and in experiment [7] was inactive. Moreover, the outcome in experiment [8] and in [9] was inactive. Moreover, the AC50 is 65.6 µM (active) in [2]; 15.6 µM (active) in experiment [7]; 21.1 µM (active) and 24.6 µM (active) in [9]; 13.3 µM (active) [middle of 4 runs] in experiment [10].
In the case of `CCCCNC(=O)OCC#CI`, the call in experiment [1], in [2], in experiment [3], in experiment [4], in [6] and in experiment [7] was inactive. In experiment [8], the result was inactive. Also, the half-maximal activity concentration (AC50) in [3] is 49 µM (active); in [4] it was 26.4 µM (active); in experiment [6] it was 27.6 µM (active); in experiment [7] it was 29.9 µM (active); in [8], 33.5 µM (active); in [9], 11.6 µM (active) and 21.2 µM (active). Moreover, the AC50 in experiment [10] was 13.4 µM (active) and 12.9 µM (active).
In the case of `CCCC1COC(Cn2cncn2)(c2ccc(Cl)cc2Cl)O1` (stereo not drawn), the molecule was called inactive in experiment [1], in experiment [2], in experiment [3], in experiment [4], in experiment [5] and in experiment [6]. For the same molecule, the molecule was classed as inactive in [7], in experiment [8], in [9] and in [10]. For the same molecule, the AC50 in [6] was 27.1 µM (active); in [7], 8.1 µM (active).
In the case of `COc1nc(C)nc(NC(=O)NS(=O)(=O)c2ccccc2CCC(F)(F)F)n1`, the molecule was classed as inactive in [1], in experiment [2], in experiment [3], in experiment [4], in experiment [5] and in [6]. The molecule was called inactive in experiment [7], in experiment [8], in experiment [9] and in experiment [10]. Also, the half-maximal activity concentration (AC50) in [6] is 16.7 µM (active) and 31.3 µM (active).
For `CCOC(=O)C(Cl)Cc1cc(-n2nc(C)n(C(F)F)c2=O)c(F)cc1Cl` (stereo not drawn), the molecule was classed as inactive in experiment [1], in [2], in experiment [3], in [4], in experiment [5] and in experiment [6]. Besides, the molecule was called inactive in experiment [7], in [8], in [9] and in experiment [10].
For `N#CC(CCc1ccc(Cl)cc1)(Cn1cncn1)c1ccccc1` (stereo not drawn), the result in experiment [1], in [2], in [3], in experiment [4], in experiment [5] and in [7] was inactive. For the same molecule, the molecule was classed as inactive in experiment [8], in experiment [9] and in experiment [10]. In experiment [6], the concentration at half-maximal activity (AC50) is 10.3 µM (active).
On to `COc1ccc(C(c2ccc(OC)cc2)C(Cl)(Cl)Cl)cc1`, for which the molecule was called inactive in [1], in [2], in experiment [3], in experiment [4], in [5] and in experiment [6]. Also, the outcome in experiment [7], in experiment [8] and in [9] was inactive. For the same molecule, the AC50 is 37.6 µM (active) in experiment [7] and 30.1 µM (active) in [10].
With `COc1nc(NC(C)C)nc(NC(C)C)n1`, the molecule was called inactive in experiment [1], in experiment [2], in experiment [3], in [4], in experiment [5] and in [6]. The call in experiment [7], in experiment [8], in [9] and in [10] was inactive. Also, the concentration at half-maximal activity (AC50) in experiment [7] is 41.1 µM (active).
